# Experimental data as given in PubChem BioAssay.
# Records with an inconclusive call do not appear. The source made the active and inactive calls. Unless noted, the limit is not given here; nearly all actives have AC50 up to about 27 µM.
# Experiment: growth inhibition of DIPG glioma cells, dose response, cell-based, SU-DIPG-XIII, MIPE4.0, CellTiter-Glo, qHTS (AID 1347061; cut-off not given, nearly all actives have AC50 up to about 37 µM;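 also: cells exposed to compound for 48 hours before readout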)
# Conditions: SU-DIPG-XIII viability, CellTiter-Glo ATP luminescence
SMILES,outcome,AC50
C[C@]12CCC3c4ccc(O)cc4CCC3C1CCC2=O (stereo not given in full),inactive,
OC[C@@H](O)[C@@H](O)[C@H](O)[C@@H](O)CO,inactive,
COC(=O)/C=C/C(=O)OC,,14.8 µM (active)
C=CC[C@@H]1/C=C(\C)C[C@H](C)C[C@H](OC)[C@H]2O[C@@](O)(C(=O)C(=O)N3CCCC[C@H]3C(=O)O[C@H](/C(C)=C/[C@@H]3CC[C@@H](O)[C@H](OC)C3)[C@H](C)[C@@H](O)CC1=O)[C@H](C)C[C@@H]2OC,,23.5 µM (active)
Cc1coc2c1C(=O)C(=O)c1c-2ccc2c1CCCC2(C)C,inactive,
C[C@H]1COC2=C1C(=O)C(=O)c1c2ccc2c1CCCC2(C)C,inactive,
CCCCS(=N)(=O)CCC(N)C(=O)O (stereo not given),inactive,
Oc1cc2c(cc1O)C1c3ccc(O)c(O)c3OCC1(O)C2 (stereo not given),inactive,
Nc1nc(N)c2nc(CNc3ccc(C(=O)NC(CCC(=O)O)C(=O)O)cc3)cnc2n1 (stereo not given),,11.8 µM (active)
N#CC(c1ccc(Cl)cc1)c1c(Cl)cc(-n2ncc(=O)[nH]c2=O)cc1Cl (stereo not given),,23.5 µM (active)
COc1ccc2nc3cc(Cl)ccc3c(Nc3cc(CN4CCCC4)c(O)c(CN4CCCC4)c3)c2n1,inactive,
CC1=C(C(=O)O)N2C(=O)[C@@H](NC(=O)C(N)c3ccccc3)[C@H]2SC1 (stereo not given in full),inactive,
CC1CC2C3CCC4=CC(=O)C=C[C@]4(C)[C@@]3(F)[C@@H](O)C[C@]2(C)[C@@]1(O)C(=O)CO (stereo not given in full),inactive,
CC(C)(CO)[C@@H](O)C(=O)NCCC(=O)O,inactive,
CC(=O)NC(CS)C(=O)O (stereo not given),inactive,
CC(NCCc1ccc(O)cc1)C(O)c1ccc(O)cc1 (stereo not given),inactive,
CN(C)CC[C@H](c1ccc(Cl)cc1)c1ccccn1,inactive,
CC1(C)CCC[C@]2(C)[C@H]3CC(=O)O[C@]3(C)CC[C@@H]12,inactive,
Cc1cc2nc3c(=O)[nH]c(=O)nc-3n(CC(O)C(O)C(O)CO)c2cc1C (stereo not given),inactive,
N[C@@H](CC(=O)N1CCn2c(nnc2C(F)(F)F)C1)Cc1cc(F)c(F)cc1F,inactive,

# Experiment: growth inhibition of DIPG glioma cells, dose response, cell-based, JHH-DIPG-1, MIPE4.0, CellTiter-Glo, qHTS (AID 1347062);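 as to AC50: cells exposed to compound for two days before readout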
# Conditions: JHH-DIPG-1 viability, CellTiter-Glo ATP luminescence
SMILES,outcome,AC50
OC[C@@H](O)[C@@H](O)[C@H](O)[C@@H](O)CO,inactive,
O=c1ccn([C@@H]2O[C@H](CO)[C@@H](O)[C@H]2O)c(=O)[nH]1,inactive,
N#C[C@@H]1C[C@@H]2C[C@@H]2N1C(=O)[C@@H](N)C12CC3CC(CC(O)(C3)C1)C2,inactive,
CCCCS(=N)(=O)CCC(N)C(=O)O (stereo not given),inactive,
CC[C@@]1(O)C(=O)OCc2c1cc1n(c2=O)Cc2cc3cc(O)ccc3nc2-1,,1.87 µM (active)
COc1ccc2nc3cc(Cl)ccc3c(Nc3cc(CN4CCCC4)c(O)c(CN4CCCC4)c3)c2n1,,20.9 µM (active)
CC1=C(C(=O)O)N2C(=O)[C@@H](NC(=O)C(N)c3ccccc3)[C@H]2SC1 (stereo not given in full),inactive,
CC(C)C(C)/C=C/C(C)C1CCC2C3=CC=C4CC(O)CCC4(C)C3CCC21C (stereo not given),inactive,
CC1CC2C3CCC4=CC(=O)C=C[C@]4(C)[C@@]3(F)[C@@H](O)C[C@]2(C)[C@@]1(O)C(=O)CO (stereo not given in full),inactive,
CC(C)(CO)[C@@H](O)C(=O)NCCC(=O)O,inactive,
CN1C(C(=O)Nc2ccccn2)=C(O)c2sc(Cl)cc2S1(=O)=O,inactive,
CC(=O)NC(CS)C(=O)O (stereo not given),inactive,
CC(NCCc1ccc(O)cc1)C(O)c1ccc(O)cc1 (stereo not given),inactive,
CN(C)CC[C@H](c1ccc(Cl)cc1)c1ccccn1,inactive,
COc1ccc(C2Sc3ccccc3N(CCN(C)C)C(=O)C2OC(C)=O)cc1 (stereo not given),inactive,
CC(C)=CCC/C(C)=C/CC/C(C)=C/CC/C(C)=C/CC/C(C)=C/CC/C(C)=C/CC/C(C)=C/CC/C(C)=C/CC/C(C)=C/CO,inactive,
Nc1nc(F)nc2c1ncn2[C@@H]1O[C@H](COP(=O)(O)O)[C@@H](O)[C@@H]1O,inactive,
CC1(C)CCC[C@]2(C)[C@H]3CC(=O)O[C@]3(C)CC[C@@H]12,inactive,
Cc1cc2nc3c(=O)[nH]c(=O)nc-3n(CC(O)C(O)C(O)CO)c2cc1C (stereo not given),inactive,
N[C@@H](CC(=O)N1CCn2c(nnc2C(F)(F)F)C1)Cc1cc(F)c(F)cc1F,inactive,
